Reference: paper PMC7862700, “An all-to-all approach to the identification of sequence-specific readers for epigenetic DNA modifications on cytosine”

Assays:
Test in all cases: DAPPL (digital affinity profiling via proximity ligation, sequencing); 10 mM Tris-HCl pH 7.5, 50 mM NaCl, 1 mM DTT, 4% glycerol, room temperature, 30 min; GST-TFs on glutathione beads, 16-mer random dsDNA library, 0.1% formaldehyde crosslink after washing; high values mean tight binding
FLI1 = molecular target: T1, FLI1 (Homo sapiens, UniProt Q01543 1-452); conditions: protein: recombinant; tags: N-terminal GST; dsDNA, one strand shown
T1 sequence: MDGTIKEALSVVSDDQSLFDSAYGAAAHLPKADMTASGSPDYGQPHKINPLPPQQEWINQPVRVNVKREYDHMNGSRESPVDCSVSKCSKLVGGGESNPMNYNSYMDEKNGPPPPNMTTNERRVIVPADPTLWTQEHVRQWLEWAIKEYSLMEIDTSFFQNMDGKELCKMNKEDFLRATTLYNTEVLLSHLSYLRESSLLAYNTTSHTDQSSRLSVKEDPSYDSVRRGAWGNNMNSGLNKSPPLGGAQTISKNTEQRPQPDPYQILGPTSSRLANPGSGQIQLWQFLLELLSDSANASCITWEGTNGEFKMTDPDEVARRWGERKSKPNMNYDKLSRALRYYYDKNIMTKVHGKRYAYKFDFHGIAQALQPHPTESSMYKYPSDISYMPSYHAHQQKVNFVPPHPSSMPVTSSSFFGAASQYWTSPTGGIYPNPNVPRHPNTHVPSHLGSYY
In short: (§1)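 A tag-only sample was pooled with DNA-barcoded human transcription factors that had been expressed in yeast as GST fusions and captured on glutathione beads. The pools were incubated for 30 min at room temperature with 200 nmole of a random double-stranded 16-mer DNA library in Tris/NaCl/DTT/glycerol buffer, then washed, crosslinked with 0.1% formaldehyde, proximity-ligated (BsaI/T4 ligase, 1 h, 37 °C), PCR-amplified and sequenced on an Illumina NextSeq500. Binding signal is each hexamer's read frequency for a factor divided by its frequency for the tag-only sample.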

ELK1 = molecular target: T2, ELK1 (Homo sapiens, UniProt P19419 1-428); conditions: protein: recombinant; tags: N-terminal GST; dsDNA, one strand shown
T2 sequence: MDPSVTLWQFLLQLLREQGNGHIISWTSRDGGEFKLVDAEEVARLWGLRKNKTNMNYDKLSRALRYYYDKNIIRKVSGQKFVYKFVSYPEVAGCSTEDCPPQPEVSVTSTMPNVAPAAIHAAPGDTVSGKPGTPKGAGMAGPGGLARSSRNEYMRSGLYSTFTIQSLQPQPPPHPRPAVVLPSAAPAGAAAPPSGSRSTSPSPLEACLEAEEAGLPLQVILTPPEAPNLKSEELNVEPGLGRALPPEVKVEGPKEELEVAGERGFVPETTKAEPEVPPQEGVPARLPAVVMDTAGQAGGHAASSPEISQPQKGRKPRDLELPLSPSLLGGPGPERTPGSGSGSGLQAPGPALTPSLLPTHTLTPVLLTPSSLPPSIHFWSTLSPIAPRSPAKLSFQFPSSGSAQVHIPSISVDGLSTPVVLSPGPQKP
In short: as §1

GABPA = molecular target: T3, GABPA (Homo sapiens, UniProt Q06546 1-454); conditions: protein: recombinant; tags: N-terminal GST; dsDNA, one strand shown
T3 sequence: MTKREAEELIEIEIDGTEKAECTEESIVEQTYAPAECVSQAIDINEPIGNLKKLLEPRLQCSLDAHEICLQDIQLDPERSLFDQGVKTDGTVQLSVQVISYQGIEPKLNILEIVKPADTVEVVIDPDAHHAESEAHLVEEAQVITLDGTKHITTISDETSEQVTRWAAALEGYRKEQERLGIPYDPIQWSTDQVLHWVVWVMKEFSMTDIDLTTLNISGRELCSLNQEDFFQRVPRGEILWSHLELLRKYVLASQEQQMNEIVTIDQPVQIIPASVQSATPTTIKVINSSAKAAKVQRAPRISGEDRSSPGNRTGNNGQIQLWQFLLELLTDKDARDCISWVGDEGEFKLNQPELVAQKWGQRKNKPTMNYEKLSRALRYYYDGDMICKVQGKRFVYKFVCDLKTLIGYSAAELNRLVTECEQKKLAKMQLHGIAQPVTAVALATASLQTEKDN
In short: as §1

ERG = molecular target: T4, ERG (Homo sapiens, UniProt P11308 1-479); conditions: protein: recombinant; tags: N-terminal GST; dsDNA, one strand shown
T4 sequence: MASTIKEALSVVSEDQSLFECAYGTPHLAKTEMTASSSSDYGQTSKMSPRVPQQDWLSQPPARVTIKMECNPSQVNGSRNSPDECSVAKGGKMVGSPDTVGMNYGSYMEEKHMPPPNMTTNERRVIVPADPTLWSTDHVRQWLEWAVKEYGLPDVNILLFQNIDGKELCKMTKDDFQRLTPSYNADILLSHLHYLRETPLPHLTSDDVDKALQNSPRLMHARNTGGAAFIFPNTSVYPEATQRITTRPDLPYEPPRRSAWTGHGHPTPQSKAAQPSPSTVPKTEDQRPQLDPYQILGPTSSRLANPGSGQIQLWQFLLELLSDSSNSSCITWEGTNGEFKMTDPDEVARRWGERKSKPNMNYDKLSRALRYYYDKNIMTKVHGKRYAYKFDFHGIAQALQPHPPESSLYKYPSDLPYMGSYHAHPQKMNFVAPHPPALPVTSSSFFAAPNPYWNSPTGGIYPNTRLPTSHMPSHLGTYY
In short: as §1

ELF1 = ELF1 (Homo sapiens, UniProt P32519 1-619); conditions: protein: recombinant; tags: N-terminal GST; dsDNA, one strand shown
In short: as §1

EHF = molecular target: T5, EHF (Homo sapiens, UniProt Q9NZC4 1-300); conditions: protein: recombinant; tags: N-terminal GST; dsDNA, one strand shown
T5 sequence: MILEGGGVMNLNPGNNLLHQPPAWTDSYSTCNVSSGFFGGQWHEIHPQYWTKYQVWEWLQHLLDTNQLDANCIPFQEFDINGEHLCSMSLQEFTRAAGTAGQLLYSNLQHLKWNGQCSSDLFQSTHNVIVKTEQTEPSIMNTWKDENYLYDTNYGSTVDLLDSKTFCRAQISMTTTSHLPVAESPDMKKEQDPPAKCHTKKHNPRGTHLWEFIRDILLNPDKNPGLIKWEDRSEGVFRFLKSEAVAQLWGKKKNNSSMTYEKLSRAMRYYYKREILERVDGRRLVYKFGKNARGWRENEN
In short: as §1

SPI1 = SPI1 (Homo sapiens, UniProt P17947 1-270); conditions: protein: recombinant; tags: N-terminal GST; dsDNA, one strand shown
In short: as §1

SPIB = SPIB (Homo sapiens, UniProt Q01892 1-262); conditions: protein: recombinant; tags: N-terminal GST; dsDNA, one strand shown
In short: as §1

ELK3 = molecular target: T6, ELK3 (Homo sapiens, UniProt P41970 1-407); conditions: protein: recombinant; tags: N-terminal GST; dsDNA, one strand shown
T6 sequence: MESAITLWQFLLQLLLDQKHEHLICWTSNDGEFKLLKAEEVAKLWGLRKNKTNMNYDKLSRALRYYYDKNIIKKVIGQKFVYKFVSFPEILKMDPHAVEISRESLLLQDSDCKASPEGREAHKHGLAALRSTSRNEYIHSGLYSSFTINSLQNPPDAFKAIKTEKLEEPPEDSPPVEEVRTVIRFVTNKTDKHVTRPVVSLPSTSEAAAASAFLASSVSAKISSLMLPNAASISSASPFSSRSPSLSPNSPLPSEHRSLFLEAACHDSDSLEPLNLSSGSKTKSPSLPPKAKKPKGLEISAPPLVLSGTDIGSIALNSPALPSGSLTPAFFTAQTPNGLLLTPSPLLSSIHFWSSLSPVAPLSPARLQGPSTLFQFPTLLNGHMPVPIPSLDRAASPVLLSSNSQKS
In short: as §1

FEV = molecular target: T7, FEV (Homo sapiens, UniProt Q99581 1-238); conditions: protein: recombinant; tags: N-terminal GST; dsDNA, one strand shown
T7 sequence: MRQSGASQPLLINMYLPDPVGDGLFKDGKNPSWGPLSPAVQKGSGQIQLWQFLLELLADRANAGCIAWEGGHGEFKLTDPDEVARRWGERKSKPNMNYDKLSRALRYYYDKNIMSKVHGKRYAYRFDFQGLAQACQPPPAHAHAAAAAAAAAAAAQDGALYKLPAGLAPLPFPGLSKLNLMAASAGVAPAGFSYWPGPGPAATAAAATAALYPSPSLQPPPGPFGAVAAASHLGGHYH
In short: as §1

ETV5 = ETV5 (Homo sapiens, UniProt P41161 1-510); conditions: protein: recombinant; tags: N-terminal GST; dsDNA, one strand shown
In short: as §1

HSF1 = HSF1 (Homo sapiens, UniProt Q00613 1-529); conditions: protein: recombinant; tags: N-terminal GST; chain copies: 3; dsDNA, one strand shown
In short: as §1

SPIC = molecular target: T8, SPIC (Homo sapiens, UniProt Q8N5J4 1-248); conditions: protein: recombinant; tags: N-terminal GST; dsDNA, one strand shown
T8 sequence: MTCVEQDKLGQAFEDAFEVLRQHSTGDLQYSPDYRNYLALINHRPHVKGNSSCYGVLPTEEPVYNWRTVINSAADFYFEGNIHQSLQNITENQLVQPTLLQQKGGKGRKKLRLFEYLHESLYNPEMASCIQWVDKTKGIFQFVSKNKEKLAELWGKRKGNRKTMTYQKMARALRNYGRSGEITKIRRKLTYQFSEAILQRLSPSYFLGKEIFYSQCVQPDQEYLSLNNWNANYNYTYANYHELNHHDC
In short: as §1

ELF4 = ELF4 (Homo sapiens, UniProt Q99607 1-663); conditions: protein: recombinant; tags: N-terminal GST; dsDNA, one strand shown
In short: as §1

ELK4 = molecular target: T9, ELK4 (Homo sapiens, UniProt P28324-2 1-405); conditions: protein: recombinant; tags: N-terminal GST; dsDNA, one strand shown
T9 sequence: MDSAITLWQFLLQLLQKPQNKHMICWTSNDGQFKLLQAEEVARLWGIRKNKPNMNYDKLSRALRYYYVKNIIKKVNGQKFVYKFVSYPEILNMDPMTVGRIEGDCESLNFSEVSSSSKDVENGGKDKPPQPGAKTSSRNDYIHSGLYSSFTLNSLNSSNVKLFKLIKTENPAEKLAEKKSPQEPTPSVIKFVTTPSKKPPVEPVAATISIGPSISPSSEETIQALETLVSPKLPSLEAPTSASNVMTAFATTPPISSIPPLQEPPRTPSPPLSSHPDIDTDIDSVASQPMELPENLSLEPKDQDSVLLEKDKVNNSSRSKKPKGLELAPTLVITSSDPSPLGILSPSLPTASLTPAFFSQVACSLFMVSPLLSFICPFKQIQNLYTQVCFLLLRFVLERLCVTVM
In short: as §1

ETV2 = molecular target: T10, ETV2 (Homo sapiens, UniProt O00321 1-342); conditions: protein: recombinant; tags: N-terminal GST; dsDNA, one strand shown
T10 sequence: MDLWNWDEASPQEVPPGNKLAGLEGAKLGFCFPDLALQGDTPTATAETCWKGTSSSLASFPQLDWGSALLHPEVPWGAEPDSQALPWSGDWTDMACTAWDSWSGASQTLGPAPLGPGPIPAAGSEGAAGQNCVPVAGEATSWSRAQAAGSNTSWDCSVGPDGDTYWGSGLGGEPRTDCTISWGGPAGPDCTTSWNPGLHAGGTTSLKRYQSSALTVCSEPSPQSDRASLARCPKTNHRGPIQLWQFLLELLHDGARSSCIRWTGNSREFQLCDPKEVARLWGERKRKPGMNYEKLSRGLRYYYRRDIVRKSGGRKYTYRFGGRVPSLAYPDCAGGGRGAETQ
In short: as §1

ELF3 = molecular target: T11, ELF3 (Homo sapiens, UniProt P78545 1-371); conditions: protein: recombinant; tags: N-terminal GST; dsDNA, one strand shown
T11 sequence: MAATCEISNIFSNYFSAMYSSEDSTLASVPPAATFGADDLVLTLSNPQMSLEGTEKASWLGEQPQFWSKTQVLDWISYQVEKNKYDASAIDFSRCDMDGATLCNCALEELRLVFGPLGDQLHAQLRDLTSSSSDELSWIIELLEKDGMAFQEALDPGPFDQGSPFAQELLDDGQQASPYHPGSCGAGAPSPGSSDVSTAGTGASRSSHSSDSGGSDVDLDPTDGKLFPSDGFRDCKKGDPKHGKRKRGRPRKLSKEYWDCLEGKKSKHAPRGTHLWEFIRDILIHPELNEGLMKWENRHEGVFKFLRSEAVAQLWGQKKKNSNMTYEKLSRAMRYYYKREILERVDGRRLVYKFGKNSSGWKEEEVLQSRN
In short: as §1

CRX = CRX (Homo sapiens, UniProt O43186 1-299); conditions: protein: recombinant; tags: N-terminal GST; dsDNA, one strand shown
In short: as §1

ETV1 = ETV1 (Homo sapiens, UniProt P50549 1-477); conditions: protein: recombinant; tags: N-terminal GST; dsDNA, one strand shown
In short: as §1

ETV5, sequence (P41161 whole entry): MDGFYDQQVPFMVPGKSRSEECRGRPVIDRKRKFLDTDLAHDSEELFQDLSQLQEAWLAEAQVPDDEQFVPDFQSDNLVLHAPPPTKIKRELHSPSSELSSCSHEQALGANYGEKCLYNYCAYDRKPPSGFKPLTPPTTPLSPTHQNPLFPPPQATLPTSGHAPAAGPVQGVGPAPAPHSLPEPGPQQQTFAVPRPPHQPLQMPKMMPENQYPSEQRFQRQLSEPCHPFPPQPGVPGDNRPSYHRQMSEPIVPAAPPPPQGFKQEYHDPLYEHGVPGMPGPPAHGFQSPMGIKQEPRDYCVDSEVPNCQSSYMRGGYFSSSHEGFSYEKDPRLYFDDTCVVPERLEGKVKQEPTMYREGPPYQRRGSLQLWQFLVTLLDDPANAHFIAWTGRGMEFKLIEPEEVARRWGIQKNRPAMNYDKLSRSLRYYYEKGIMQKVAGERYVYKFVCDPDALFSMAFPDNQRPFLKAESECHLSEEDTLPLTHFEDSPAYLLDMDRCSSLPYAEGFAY
CRX, sequence (O43186 whole entry): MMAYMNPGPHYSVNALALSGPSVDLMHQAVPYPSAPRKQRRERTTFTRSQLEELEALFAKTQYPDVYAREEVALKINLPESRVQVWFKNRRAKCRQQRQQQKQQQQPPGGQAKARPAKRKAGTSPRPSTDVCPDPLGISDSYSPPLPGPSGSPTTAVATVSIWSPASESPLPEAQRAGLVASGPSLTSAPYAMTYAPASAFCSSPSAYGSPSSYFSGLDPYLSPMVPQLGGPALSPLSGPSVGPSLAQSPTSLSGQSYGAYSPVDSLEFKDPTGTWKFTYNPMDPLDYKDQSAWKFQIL
ELF4, sequence (Q99607 whole entry): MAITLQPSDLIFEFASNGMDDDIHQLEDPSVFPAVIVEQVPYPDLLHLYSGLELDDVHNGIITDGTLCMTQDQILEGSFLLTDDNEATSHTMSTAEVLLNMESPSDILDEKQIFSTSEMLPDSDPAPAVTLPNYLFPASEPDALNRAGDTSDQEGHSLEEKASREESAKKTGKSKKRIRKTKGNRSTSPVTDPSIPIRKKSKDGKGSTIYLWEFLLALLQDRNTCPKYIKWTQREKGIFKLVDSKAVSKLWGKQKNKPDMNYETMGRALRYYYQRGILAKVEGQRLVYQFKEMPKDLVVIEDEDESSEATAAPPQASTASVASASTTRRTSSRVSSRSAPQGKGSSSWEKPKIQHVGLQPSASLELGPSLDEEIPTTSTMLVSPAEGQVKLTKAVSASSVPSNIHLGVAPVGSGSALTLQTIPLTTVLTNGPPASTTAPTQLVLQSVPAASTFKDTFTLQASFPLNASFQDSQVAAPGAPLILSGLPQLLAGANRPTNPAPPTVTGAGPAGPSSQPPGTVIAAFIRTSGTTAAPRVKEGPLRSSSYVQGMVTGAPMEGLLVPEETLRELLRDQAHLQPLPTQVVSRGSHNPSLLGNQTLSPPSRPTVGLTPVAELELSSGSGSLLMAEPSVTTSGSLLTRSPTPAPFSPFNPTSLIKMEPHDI
ELF1, sequence (P32519 whole entry): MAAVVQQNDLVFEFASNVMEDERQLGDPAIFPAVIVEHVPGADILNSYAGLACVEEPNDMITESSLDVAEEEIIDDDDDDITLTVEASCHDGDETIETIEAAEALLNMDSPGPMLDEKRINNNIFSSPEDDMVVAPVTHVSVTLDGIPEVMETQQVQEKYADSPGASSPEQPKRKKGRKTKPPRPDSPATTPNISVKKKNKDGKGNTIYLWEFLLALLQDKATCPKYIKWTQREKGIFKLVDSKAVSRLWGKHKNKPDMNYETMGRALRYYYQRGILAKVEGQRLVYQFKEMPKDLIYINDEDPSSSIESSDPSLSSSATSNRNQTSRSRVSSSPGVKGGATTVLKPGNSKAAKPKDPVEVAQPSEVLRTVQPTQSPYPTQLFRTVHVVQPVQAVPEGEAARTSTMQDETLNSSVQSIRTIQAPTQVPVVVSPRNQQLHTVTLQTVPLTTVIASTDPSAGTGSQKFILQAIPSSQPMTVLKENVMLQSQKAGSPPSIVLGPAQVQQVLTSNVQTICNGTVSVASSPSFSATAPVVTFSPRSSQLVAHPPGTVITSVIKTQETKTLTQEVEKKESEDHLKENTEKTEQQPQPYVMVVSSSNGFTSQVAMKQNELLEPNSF
SPIB, sequence (Q01892 whole entry): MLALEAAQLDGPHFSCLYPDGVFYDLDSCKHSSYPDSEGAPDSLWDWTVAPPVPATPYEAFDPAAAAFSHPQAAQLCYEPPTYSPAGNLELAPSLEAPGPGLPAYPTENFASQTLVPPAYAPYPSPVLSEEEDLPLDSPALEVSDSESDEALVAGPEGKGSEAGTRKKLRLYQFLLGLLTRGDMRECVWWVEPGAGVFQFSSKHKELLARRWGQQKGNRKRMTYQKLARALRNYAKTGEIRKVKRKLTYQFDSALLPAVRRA
HSF1, sequence (Q00613 whole entry): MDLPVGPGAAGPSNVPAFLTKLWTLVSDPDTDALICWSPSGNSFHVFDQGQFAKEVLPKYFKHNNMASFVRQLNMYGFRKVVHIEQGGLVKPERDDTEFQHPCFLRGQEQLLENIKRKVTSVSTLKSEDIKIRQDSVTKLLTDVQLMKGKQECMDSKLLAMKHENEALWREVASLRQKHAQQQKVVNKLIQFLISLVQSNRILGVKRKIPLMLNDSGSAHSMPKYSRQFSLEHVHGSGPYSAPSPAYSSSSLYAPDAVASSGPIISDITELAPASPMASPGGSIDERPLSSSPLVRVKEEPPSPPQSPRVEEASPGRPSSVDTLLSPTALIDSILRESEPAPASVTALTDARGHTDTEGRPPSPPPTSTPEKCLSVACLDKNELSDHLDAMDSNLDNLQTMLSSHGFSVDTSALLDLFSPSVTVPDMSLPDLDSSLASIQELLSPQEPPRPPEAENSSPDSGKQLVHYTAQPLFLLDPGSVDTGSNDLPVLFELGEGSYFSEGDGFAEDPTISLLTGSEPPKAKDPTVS
ETV1, sequence (P50549 whole entry): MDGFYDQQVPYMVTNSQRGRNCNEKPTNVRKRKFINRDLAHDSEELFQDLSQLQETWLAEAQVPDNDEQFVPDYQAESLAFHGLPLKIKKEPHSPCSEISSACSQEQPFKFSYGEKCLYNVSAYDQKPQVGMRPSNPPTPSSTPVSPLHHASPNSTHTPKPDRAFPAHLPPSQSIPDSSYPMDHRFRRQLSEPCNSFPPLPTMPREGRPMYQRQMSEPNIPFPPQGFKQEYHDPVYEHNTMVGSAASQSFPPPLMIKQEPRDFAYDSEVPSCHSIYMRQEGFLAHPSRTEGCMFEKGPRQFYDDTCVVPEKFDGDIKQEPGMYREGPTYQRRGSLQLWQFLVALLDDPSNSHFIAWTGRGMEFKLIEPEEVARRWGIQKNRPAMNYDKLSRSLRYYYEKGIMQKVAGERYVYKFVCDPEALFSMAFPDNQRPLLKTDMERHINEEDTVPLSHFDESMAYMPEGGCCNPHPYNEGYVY

Sequence: CTTGCA
- binding signal (FLI1): 1.33 fold enrichment (6-mer frequency, TF over GST control)
- binding signal (ELK1): 1.44 fold enrichment (6-mer frequency, TF over GST control)
- binding signal (GABPA): 1.31 fold enrichment (6-mer frequency, TF over GST control)
- binding signal (ERG): 1.27 fold enrichment (6-mer frequency, TF over GST control)
- binding signal (ELF1): 1.4 fold enrichment (6-mer frequency, TF over GST control)
- binding signal (EHF): 1.33 fold enrichment (6-mer frequency, TF over GST control)
- binding signal (SPI1): 1.25 fold enrichment (6-mer frequency, TF over GST control)
- binding signal (SPIB): 1.26 fold enrichment (6-mer frequency, TF over GST control)
- binding signal (ELK3): 1.34 fold enrichment (6-mer frequency, TF over GST control)
- binding signal (FEV): 1.3 fold enrichment (6-mer frequency, TF over GST control)
- binding signal (ETV5): 1.31 fold enrichment (6-mer frequency, TF over GST control)
- binding signal (HSF1): 1.12 fold enrichment (6-mer frequency, TF over GST control)
- binding signal (SPIC): 1.28 fold enrichment (6-mer frequency, TF over GST control)
- binding signal (ELF4): 1.41 fold enrichment (6-mer frequency, TF over GST control)
- binding signal (ELK4): 1.4 fold enrichment (6-mer frequency, TF over GST control)
- binding signal (ETV2): 1.45 fold enrichment (6-mer frequency, TF over GST control)
- binding signal (ELF3): 1.3 fold enrichment (6-mer frequency, TF over GST control)
- binding signal (CRX): 1.15 fold enrichment (6-mer frequency, TF over GST control)
- binding signal (ETV1): 1.41 fold enrichment (6-mer frequency, TF over GST control)
